Measurements reported in the supplement of paper PMC6555819.

Columns and labels:
Experiment in all cases: PBM binding z-score (relative to random genomic background probes); higher = stronger binding; sequences stand for … in GC…GCGATTGACAGCGTAGAATGAAGG
[1] = tested on: PPARg:RXRa DBDmut IVT, anti-RXR (DBD mutation: RXRa K156A/R161A, NR concentration 270 nM, RXRa partner concentration 90 nM)
Procedure, shortened: (§1)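 Ligand-free nuclear receptor dimers were applied to custom Agilent 4×180K protein-binding microarrays whose double-stranded probes carried direct-repeat seeds, single-nucleotide variants, half-site ablations and random human genomic background sequences in 34-nt variable regions. Incubation lasted 1 h. Binding z-scores were computed against the random background probes from regression-normalized fluorescence.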

[2] = tested on: PPARg:RXRa IVT, anti-PPARg (NR concentration 270 nM, RXRa partner concentration 90 nM)
Procedure, shortened: as §1

[3] = tested on: PPARg DBDmut:RXRa IVT, anti-PPARg (DBD mutation: PPARg1 K132A/R137A, NR concentration 270 nM, RXRa partner concentration 90 nM)
Procedure, shortened: as §1

[4] = tested on: PPARg DBDmut IVT, anti-PPARg (DBD mutation: PPARg1 K132A/R137A, NR concentration 270 nM)
Procedure, shortened: as §1

[5] = tested on: PPARg homodimer (NR concentration 180 nM)
Procedure, shortened: as §1

[6] = tested on: PXR:RXRa (NR concentration 270 nM, RXRa partner concentration 90 nM)
Procedure, shortened: as §1

[7] = tested on: PXR homodimer (NR concentration 270 nM)
Procedure, shortened: as §1

[8] = tested on: RARa:RXR (NR concentration 270 nM, RXRa partner concentration 90 nM)
Procedure, shortened: as §1

[9] = tested on: RARa homodimer (NR concentration 270 nM)
Procedure, shortened: as §1

[10] = tested on: RARb:RXRa (NR concentration 270 nM, RXRa partner concentration 90 nM)
Procedure, shortened: as §1

[11] = tested on: RARb homodimer (NR concentration 270 nM)
Procedure, shortened: as §1

[12] = tested on: RARg:RXRa (NR concentration 270 nM, RXRa partner concentration 90 nM)
Procedure, shortened: as §1

[13] = tested on: RARg homodimer (NR concentration 270 nM)
Procedure, shortened: as §1

[14] = tested on: RXRa DBDmut IVT, anti-RXR (DBD mutation: RXRa K156A/R161A, NR concentration 90 nM)
Procedure, shortened: as §1

[15] = tested on: RXRa homodimer (NR concentration 180 nM)
Procedure, shortened: as §1

[16] = tested on: THRa:RXRa (NR concentration 90 nM, RXRa partner concentration 90 nM)
Procedure, shortened: as §1

[17] = tested on: THRa homodimer (NR concentration 90 nM)
Procedure, shortened: as §1

[18] = tested on: VDR homodimer (NR concentration 270 nM)
Procedure, shortened: as §1

Sequence	PBM binding z-score [1]	PBM binding z-score [2]	PBM binding z-score [3]	PBM binding z-score [4]	PBM binding z-score [5]	PBM binding z-score [6]	PBM binding z-score [7]	PBM binding z-score [8]	PBM binding z-score [9]	PBM binding z-score [10]	PBM binding z-score [11]	PBM binding z-score [12]	PBM binding z-score [13]	PBM binding z-score [14]	PBM binding z-score [15]	PBM binding z-score [16]	PBM binding z-score [17]	PBM binding z-score [18]
TCAAGTAGGTTAGGGGCATTCAGAATGGCGTCGA	4.59	3.94	0.0234	0.234	1.35	1	0.86	0.878	0.676	1.51	1.23	0.789	0.56	1.29	1.08	1.45	0.575	1.48
CCGACTGGGGCAGAAAGGCTACCATACCATCCGG	0.897	0.918	-0.746	-1.37	-0.0679	-0.836	-0.377	-0.589	0.0496	0.362	0.243	-0.0591	-0.0697	-0.996	-0.122	-0.836	-0.539	-0.212
ATATGTAGGTTAGCAGGGGTCATTCAGACTAGGC	6.72	6.32	3.05	2.47	4.78	6.38	2.6	6.55	2.44	3.5	4.08	5.19	3.61	1.99	6.36	4.61	1.78	5.34
TAGCCTAGGTCATGCGGGCCAGTATGGTGTCGGC	1.73	2.9	-0.0668	-0.181	0.816	1.42	-0.582	2.52	-0.311	3.65	2.86	4.2	4.58	0.269	3.23	2.96	1.07	0.682
CGTCCAAGGTCAGAGAGGTCCGTGAATGCCGAGT	2.12	2.18	-0.282	-0.705	1.61	3.03	1.11	2.98	0.291	4.67	3.81	4.45	5.28	2.56	3.48	3.5	1.77	2.04
CGAACTAGGTCAAGGACAATGAATCTCCGCACGC	8.3	8.44	2.51	1.02	2.03	1.31	0.478	1.99	-0.186	3.99	3.13	3.87	4.64	1.52	2.78	3.12	2.15	0.633
CAAACTAGGTCACAGAAGTCAAAGTCCGTGCGTA	8.28	9.03	4.57	2.37	2.34	2.34	0.405	3.34	0.949	4.35	3.41	4.45	5.16	2.03	3.63	3.3	1.26	1.16
AGTCAAAGTTCACTAGGTAACGTAAGATTCAGCT	2.87	5.16	1.07	1.01	2.38	3.71	2.66	2.74	0.986	4.72	3.81	4.81	5.08	4.23	3.76	2.22	0.232	3.29
ACTGGGAGGACAAAGGTCAGAGCTACGCCAGTGA	0.413	3.95	0.328	0.253	4.03	4.16	0.638	5.46	1.31	4.64	4.78	6.22	5.14	1.06	5.47	3.85	1.25	1.41
AGAATAAGGTTATACGTAGATCAGGGAAGAAAGT	2.81	1.19	1.32	1.1	0.729	1.03	0.578	1.66	0.976	1.64	0.925	1.78	1.25	1.2	1.89	2.41	0.789	0.657
AGAATGAGGTTAAGATCATGGAAACAGAATACAT	2.36	2.7	1.78	1.04	0.572	1.24	0.274	1.79	0.586	1.68	0.492	1.94	1.49	0.788	2.62	2.2	0.477	0.212
CAGCCTAGGTCAGCGCCAGTATAGGAGGAACGTT	1.84	1.37	-1.15	-0.469	0.899	0.373	-0.685	1.15	-0.632	3.71	2.6	2.85	4.04	0.449	1.55	2.05	0.498	-0.621
CAAACTAGGTCAATGGTCAAAGTCGAGCCAACCA	8.19	8.52	2.18	0.945	1.27	1.38	0.195	2.25	0.441	3.9	3.34	3.81	4.56	1.51	2.95	2.56	0.976	0.812
CGTCCAAGGTCAATGCTAGGTGAGTGAAAGCATT	3.33	3.79	0.0432	-0.14	1.77	3.31	0.668	3.57	0.59	4.9	3.95	5.76	6.07	3.39	4.73	3.92	2.34	2.15
TCATATAGGTAAATCCTAGGTGAAAGTCCGATCT	3.48	2.8	0.825	0.675	-0.358	0.68	0.175	1.11	0.51	0.592	0.18	0.491	0.396	1.37	0.983	1.96	0.368	-0.253
CGTCCTAGGTCAGCAGGTCAGTGAAAGCGACGTG	3.21	3.44	-0.463	-0.745	1.79	1.75	-0.5	2.64	-0.501	4.39	4.37	4.95	5.41	0.595	3.21	2.88	1.1	0.285

Sequence	PBM binding z-score [1]	PBM binding z-score [2]	PBM binding z-score [3]	PBM binding z-score [4]	PBM binding z-score [5]	PBM binding z-score [6]	PBM binding z-score [7]	PBM binding z-score [8]	PBM binding z-score [9]	PBM binding z-score [10]	PBM binding z-score [11]	PBM binding z-score [12]	PBM binding z-score [13]	PBM binding z-score [14]	PBM binding z-score [15]	PBM binding z-score [16]	PBM binding z-score [17]	PBM binding z-score [18]
GCGACTGGGGCAAAGCAGCTTACCATAAGGTTGG	4.53	3.13	-0.355	-0.462	-0.569	-0.681	-0.894	-0.835	-1.36	0.456	-0.0781	-0.172	0.112	-0.131	-0.267	-0.139	-0.756	-0.658
TCGATTAGGTTACCAATGGGGCATTCAGCTTTCT	2.52	1.4	0.217	0.237	0.366	0.467	-0.59	0.557	-0.505	1.44	1.09	1.39	0.551	1.2	0.573	0.894	0.0109	-0.327
GCTGCTAGGTCAACTGTTGGTCAGCTAAAGCTCG	5.26	4.32	0.227	-0.586	1.68	1.48	-0.906	2.9	-0.53	4.42	3.66	5.23	5.32	1.66	3.12	2.84	0.983	-0.34
GCGACTGGGGCAAAGCAGGTGACCATAAGGTTGG	4.22	3.65	-0.66	-0.849	0.17	-0.318	-0.7	0.805	-0.538	0.913	0.982	0.256	0.536	-0.884	0.188	2.88	-0.094	-0.886
AGTCAAAGTACATCTAGGTAACGTAAGATATGCT	0.968	2.23	0.568	1.11	-0.552	-0.0859	0.334	-0.223	0.0853	0.801	-0.123	0.265	0.944	0.854	0.346	0.814	-0.353	0.155
GCTATTTGGTCAGTAAAAGGTCACACACCGGTCG	1.19	3.03	0.901	1.1	3.8	5.12	1.46	5.67	2.38	4.45	5.41	5.36	4.76	0.964	5.44	3.91	2.43	2
TCTTGTAGATCCATAGAGGTTAAGAAAGTGCGCT	1.15	0.128	1.1	0.975	0.227	2.66	0.0814	1.35	0.858	0.837	1.25	0.611	0.378	0.691	1.1	1.07	-0.276	0.319
AGAATGAGGTTATTAAGATCAGAGAATTGCGGTC	3.17	2.63	0.323	0.23	0.951	1	0.488	1.2	0.79	1.16	0.575	1.21	0.933	1.88	1.7	2.06	0.584	1.11
CGAACTAGGTCAAGGACAGCGAATCTCCGCACGC	7.76	8.26	2.54	2.03	1.63	1.06	0.0262	1.9	0.554	3.81	3.31	3.9	4.6	1.5	2.63	3.17	2.2	0.441
CAGCCTAAGTCAGGGCCAGTATAGGAGGAACGTT	-0.358	-0.577	-1.05	-1.43	-0.193	-0.653	-0.125	-0.178	-0.484	-0.134	0.00988	-0.148	-0.0459	-0.572	-0.223	-0.328	-0.317	-0.363
ACTAGCAGGCCAAGTTTGGGTCATTCAAACAAAG	0.974	1.1	-0.68	-0.939	0.745	1.08	-0.0146	1.73	-0.276	1.69	2.24	2.22	1.29	-0.125	0.803	2.55	0.849	0.69
TCTGCTAGTTCAGTTGGTCAGCTAACGAGCTGCC	0.762	0.394	-0.505	-0.636	-1.77	-0.0751	-0.641	-0.244	-1.61	0.778	0.296	-0.136	0.0684	0.659	-0.391	-0.312	-0.718	-0.523
AGAACGAGGGCACGCTGGGTTGATAGCAGAGTAG	3.63	3.69	1.12	0.143	0.498	1.25	0.183	1.17	0.372	2.41	1.28	2.01	2.36	1.87	1.56	2.5	0.224	2.08
AGTCAAAGTTCAGGACGAGCTAACGTAAAGCACG	-0.565	1.33	0.323	-0.197	1.5	1.98	0.743	1.88	0.728	4.11	2.77	4.22	4.84	2.68	2.83	1.95	0.278	1.5
TATAGTTGGTCACGGAGGTCACACACGACGGGTA	1.03	4.52	1.35	2.08	2.56	4.66	1.06	4.48	1.98	4.09	4.58	4.81	4.72	-0.131	5.16	3.9	2.69	2.85
